The results in this text go back to PMC12136788.

Where a chain is given by its changes, count along the chain named. Whole data set: some 5,800 sequences, median “enrichment r” near 0.68, cut for the highest 2% near 11. The list comes from a sample in which the highest values are over-represented; it also holds similar and randomly drawn sequences.

First the molecules themselves.
T1: UNK ZnF1-6 (called full-length) (human, UniProt Q9C0B0 30-357)
T1 sequence: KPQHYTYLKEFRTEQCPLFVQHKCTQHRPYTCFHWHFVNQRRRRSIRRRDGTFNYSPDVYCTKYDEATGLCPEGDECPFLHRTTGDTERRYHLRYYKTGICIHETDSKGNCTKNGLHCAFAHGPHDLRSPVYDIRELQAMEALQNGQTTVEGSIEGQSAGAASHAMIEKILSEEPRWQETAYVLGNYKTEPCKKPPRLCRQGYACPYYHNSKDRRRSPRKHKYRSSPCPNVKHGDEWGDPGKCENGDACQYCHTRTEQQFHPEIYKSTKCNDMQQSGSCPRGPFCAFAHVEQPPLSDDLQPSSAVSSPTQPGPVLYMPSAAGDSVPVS

B1: chr5:136976780:136976881:-|3pUTR|ENSG00000152377|msi1|FALSE|unique (ssRNA)
RNA: GGGAGUUCUACAGUCCGACGAUCCUUAAAUUAGCAUGUUCCAAUCCAGUCGGCAUUGCCUGAAUACAGUAGCAUCAUACCUAUAGUUGGUCUUAGAUAAGAAAUGAACUACUUGAUAUAGCAAAGUCCUUUGGCUUCGUAAAUCAACAGAGGAUUGAGCAUCA
B2: chr3:168010103:168010202:-|3pUTR|ENSG00000173905|msi1_unk|FALSE|overlapping (ssRNA)
RNA: GGGAGUUCUACAGUCCGACGAUCGCUCAAACAUAAAUCUGCCUACUGAACUCUAGGAUAUUUAAUUACAAAAAUUAAGAACUUAGACUUUUUUAAAACUUUUGUAUUAGAAAUGCGCAUACAUUUAUAUGAAUAUAUUUUGAUCAACAGAGGAUUGAGCAUCA
B3: chr3:168010103:168010202:-|3pUTR|ENSG00000173905|msi1_unk|total|mutant (ssRNA)
RNA: B2 RNA with U53C, A54C, U83C, A84C, U107C, A108C
B4: chr9:5123879:5124511:-|three_prime_utr|ENSG00000120210|control|control|control (ssRNA)
RNA: GGGAGUUCUACAGUCCGACGAUCCUGGUAAAUUGGAUUGCCAUAUGCAGAAGAAUGAAACUGGACCCAUAUUUAUCACCAUAUAGAAAAAUUAACUCGAUCGAUUACAGACUUAAAUGUAAGAUCUGAAACUAGAAAAAUACUCAACAGAGGAUUGAGCAUCA
B5: chr20:59325757:59325866:+|3pUTR|ENSG00000124205|unk|FALSE|unique (ssRNA)
RNA: GGGAGUUCUACAGUCCGACGAUCUUAUGUGGAUCUGUUCAAAGUAGUCACUGUAUAUACGUAUAGAGAGGUAGAUAGGUAGGUAGAUUUUAAAUUGCAUUCUGAAUACAAACUCAUACUCCUUAGAGCUUGAAUUACAUUUUUCAACAGAGGAUUGAGCAUCA
B6: chr11:118396625:118396726:+|3pUTR|ENSG00000110344|msi1|FALSE|bound_elsewhere (ssRNA)
RNA: GGGAGUUCUACAGUCCGACGAUCAACUUGACAAUGCUCCCCUGGCUUGCAGGAAAUUAUACUUAUUAUAGCAUCACCAAGUUUAGAAAUCAUCACUAAUUUUCACCCUCUGUUGUCUCUUCAUAUUCUUCUUCCUUUUCCUAACAACAGAGGAUUGAGCAUCA
B7: chr12:50748518:50748596:+|3pUTR|ENSG00000066084|msi1_unk|FALSE|overlapping (ssRNA)
RNA: GGGAGUUCUACAGUCCGACGAUCUCAAAUUCAAACUACAGUACUGUGUAAUUAUGUAUAAAGUUUUUUUAUUUAUUUGAAGUUAGACUAGAUAUACGUUUUUAAAUUUAACAUCUGGCUGGACAGUGUUCUAUUAACUCAUUGCAACAGAGGAUUGAGCAUCA
B8: chr8:103442975:103443076:+|3pUTR|ENSG00000164934|msi1|FALSE|bound_elsewhere (ssRNA)
RNA: GGGAGUUCUACAGUCCGACGAUCGGACUAGAUUAAUUGCAAACAUUUUAGUUAUAUGUGUAGAGCUUUAUUGUUACUCCUUUUAGCUACCCUGAAAAAUGAUCCUUAAAGGUGGCCUAGUUGGUAAGACUGUUUUAUCCUUAACAACAGAGGAUUGAGCAUCA
B9: chr12:48342538:48342639:-|3pUTR|ENSG00000167528|unk|FALSE|unique (ssRNA)
RNA: GGGAGUUCUACAGUCCGACGAUCUUGUUAAACAUUUUGAGUAUCACUCUUGCAUACUGUUACUAUUAUAUUUUCUCUAUAUAUAGACAGAAAGGCCAUUUUAGAAUAUUAAAGGCUCUGAAAAUUUCUGCAGUAGACCCAACUCAACAGAGGAUUGAGCAUCA
B10: chr5:24509697:24509799:-|CDS|ENSG00000040731|unk|FALSE|unique (ssRNA)
RNA: GGGAGUUCUACAGUCCGACGAUCACUCGACUAUGAGAGCCGAAGACUUUAUACUCUGAAAGUCGAAGCAGAAAACACCCAUGUAGAUCCCCGUUUUUAUUACCUAGGACCAUUUAAAGAUACUACCAUAGUGAAAAUCUCUAUCAACAGAGGAUUGAGCAUCA
B11: chr3:64018827:64018930:-|CDS|ENSG00000163636|unk|FALSE|unique (ssRNA)
RNA: GGGAGUUCUACAGUCCGACGAUCUGAACUCAUGGAUUAUAAAACAUUUGUGACUUAUACUGUCUAUGUCAGUAUGAUUGCCUUAGAAAGACCAGAUCUCAGGGAAAAGGUAAUGACCAAACUUUAAUACUCAAAUUUAAAGACCAACAGAGGAUUGAGCAUCA
B12: chr6:105100707:105100870:-|3pUTR|ENSG00000112276|msi1|FALSE|unique (ssRNA)
RNA: GGGAGUUCUACAGUCCGACGAUCUGAGAUAUAUAUUUUCACAGUCUUUUCUAGAUAUAUUAUUGUUUUAACUUAACAAAUCUUAGCAAUCUCUCAAUGCCUUUUCACUUAUUUUUUUCCAAGUUAUGAUUCUUUUUCCUCACACAACAGAGGAUUGAGCAUCA
B13: chr6:105100707:105100870:-|3pUTR|ENSG00000112276|msi1|total|mutant (ssRNA)
RNA: B12 RNA with U51C, A52C, U83C, A84C
B14: chr6:43570573:43570674:-|CDS|ENSG00000124571|unk|FALSE|unique (ssRNA)
RNA: GGGAGUUCUACAGUCCGACGAUCGGUGUAGGAAACACAGACAGAAUUGGUGAUGUUUAUCCUUUUGCGACUGGCAGAGGAUGUAGUGACUUUUCAGACACUUCCCCCUCAAAGAAGAAGGGACAUCCAGCAAACAUUAACCCACAACAGAGGAUUGAGCAUCA
B15: chr11:73394502:73394603:+|CDS|ENSG00000054967|msi1|total|mutant (ssRNA)
RNA: GGGAGUUCUACAGUCCGACGAUCCACCAUCUCCACACCGUGCAGGGCCUGGCCUCGCUCUCUGGCCCCUGCUGCUCCCGCUGCCGCCAGAAGAAGUGGCCCGAGGUGCUGCUGUCCCCUGAGGCUGCCGCCGCCACUACUCCUCAACAGAGGAUUGAGCAUCA
B16: chr3:107805913:107806014:+|3pUTR|ENSG00000114439|msi1_unk|FALSE|overlapping (ssRNA)
RNA: GGGAGUUCUACAGUCCGACGAUCUACAUGGAGAUUUAAGUUUAAGAUGGUUUAUAUAAUAGGUUAUACCUACAUUUAUAUUGUAGAAUAAAUAUUAAAAAGCCUGUUCCAGAGACUCCCAAGCAGCCUGGGCAGGCAGAUGUACAACAGAGGAUUGAGCAUCA

The test concerns the target T1, UNK ZnF1-6 (called full-length). Kind of test: nsRBNS (natural sequence RNA bind-n-seq); RBNS binding buffer (assumed for nsRBNS): 25 mM Tris pH 7.5, 150 mM KCl, 3 mM MgCl2, 0.01% Triton X-100, 500 ug/ml BSA, 20 U/ml SUPERase-In, 4 C; UNK is unkempt and MSI1 is Musashi-1; names of the RNAs are library labels; protein concentration not given here; high values mean tight binding.
In turn, B1 returned a binding signal of 8.89 enrichment R. Under B2 stands 12.6 enrichment R; under B3, 3.17 enrichment R. The molecule B4 displayed a binding signal of 21.7 enrichment R. In the case of B5 it was 20.3 enrichment R. B6: the binding signal amounted to 4.24 enrichment R.

The molecule B7 returned a binding signal of 6.56 enrichment R. B8 returned a binding signal of 6.96 enrichment R. With B9, the binding signal turned out to be 3.54 enrichment R.

With B10, the binding signal was determined as 1.94 enrichment R. In the case of B11 it was 0.48 enrichment R; in that of B12, 18.7 enrichment R.

As for B13, the binding signal was determined as 3.08 enrichment R. Consider B14, for which the binding signal was determined as 0.529 enrichment R. In the case of B15 it was 0.888 enrichment R; in that of B16, 1.89 enrichment R.
